Hits are enriched below; roughly 3.1% of the tested compounds scored in any of these assays.
TWEAK-Fn14 inh = TWEAK-Fn14 signaling inhibition; TWEAK-stimulated Fn14 reporter cells, luciferase luminescence, 8 h; inhibition, % at 10 µM; 2% of 360,000 active; AID 1159606; in the data active = inhibition above about 50%
EWS-Fli block = inhibitors of EWS/Fli oncoprotein transcriptional activity. inhibition, % at 12.6 µM. A673 NR0B1-luciferase reporter, viability-normalised. 0.67% of 350,000 active. AID 651661;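 active = mean inhibition of at least 50% after viability correction, with every replicate also passing that limit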;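 note: firefly luciferase signal divided by Alamar Blue viability fluorescence both relative to DMSO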
LGR2 antag = inhibitors of bursicon-induced Drosophila LGR2 receptor cAMP signaling | HEK293 LGR2, CRE-luciferase, bursicon-stimulated, 4 h | inhibition, % at 9.99 µM | 0.35% of 380,000 active;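 active = drop in luminescence signal, shown as inhibition above about 50% in the replicate tests, limit read from the data, passing the limit was not always enough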;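 note: agonist challenge used bursicon conditioned medium at about half maximal strength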
PAX8 reporter = inhibitors of PAX8 transcriptional activity in RMG-I cells. RMG-I TPO-luciferase reporter, SteadyGlo, 24 h. inhibition, % at 12.6 µM. 1.2% of 360,000 active. AID 652154;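 active = mean replicate inhibition at least 60% with every replicate also reaching 60%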;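 note: luciferase light reporting Pax8 driven TPO promoter activity; plate controls were median of neutral control wells for no effect and mitoxantrone controls for full effect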
TROY NFkB inh = blocks TROY-dependent signaling in reporter cells | Q293 LMP1-TROYcd NF-kB luciferase reporter, 4 h | AID 1347056 | 0.98% of 360,000 active | inhibition, % at 10 µM;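 active = compounds whose plate-normalised and pattern-corrected inhibition of the luciferase reporter signal at the single screening dose is 50% or more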
LMP1 NFkB inh = reduces LMP1-driven NF-kappaB luciferase signal; 0.69% of 350,000 active; AID 504558; inhibition, % at 12.5 µM; LMP1-induced NF-kappaB luciferase reporter cells, luminescence; in the data active = inhibition above about 41%;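 note: 0% = neutral control wells and 100% = reference inhibitor control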
The depositor's hits bear a star.

For COCC(=O)N1[C@H](CO)[C@@H]2c3ccccc3N(C)C[C@@H]21 the results were EWS-Fli block -1 and LGR2 antag 12.
Screening COc1ccc(C(=O)NC(=O)Nc2cc(C)ccn2)cc1 returned TWEAK-Fn14 inh 97*, EWS-Fli block 73*, LGR2 antag 74*, TROY NFkB inh 79* and LMP1 NFkB inh 68*.
Screening Cc1ccc(Sc2ccc(/C=C3/C(=O)NN(c4ccccc4)C3=O)o2)cc1 returned TWEAK-Fn14 inh 89*, EWS-Fli block 13, LGR2 antag -5, PAX8 reporter -8, TROY NFkB inh -12 and LMP1 NFkB inh 2.
Screening COCCn1c(COc2ccc(C)cc2)nc2ccccc21 returned TWEAK-Fn14 inh 65* and LMP1 NFkB inh -9.
CCN1[C@@H]2c3ccc(C4=CCCC4)c(=O)n3C[C@@H]2[C@@H](CO)[C@@H]1C(=O)N(C)C was read as EWS-Fli block -4 and LGR2 antag -14.
`C[C@@H]1CCCCO[C@H](CN(C)S(=O)(=O)c2ccc(Cl)cc2)[C@H](C)CN([C@@H](C)CO)C(=O)c2cc(NS(=O)(=O)c3ccc(Cl)cc3)ccc2O1` gave EWS-Fli block 4, LGR2 antag 7 and PAX8 reporter 74*.
For C[C@@H]1CCCCO[C@H](CN(C)CC2CCCCC2)[C@H](C)CN([C@@H](C)CO)C(=O)c2cc(NS(=O)(=O)c3cn(C)cn3)ccc2O1 the results were EWS-Fli block -8, LGR2 antag -5 and PAX8 reporter -21.
For CC(=O)c1cccc(NC(=O)CSc2nc(N3CCCCC3)nc(N3CCCCC3)n2)c1 the results were TWEAK-Fn14 inh 54*, EWS-Fli block -16, PAX8 reporter -41, TROY NFkB inh 57* and LMP1 NFkB inh -36.
Cc1cc(C)n(-c2nc3ccccc3c(=O)n2OCC(N)=O)n1 was read as TWEAK-Fn14 inh 24, PAX8 reporter -5, TROY NFkB inh 2 and LMP1 NFkB inh -7.
Screening Cc1noc(C)c1NC(=O)N[C@H]1CC[C@H](CC(=O)Nc2ccc(-c3ccccc3)cc2)O[C@@H]1CO returned EWS-Fli block -16, LGR2 antag 7 and PAX8 reporter -16.
For COc1cccc(S(=O)(=O)N[C@@H]2CC[C@H](CC(=O)NC3CCC3)O[C@@H]2CO)c1 the results were EWS-Fli block -6, LGR2 antag -4 and PAX8 reporter -3.
For N=c1oc2ccccc2cc1C(=O)Nc1ccc(F)cc1 the results were TWEAK-Fn14 inh 62*, EWS-Fli block 26, LGR2 antag 9, PAX8 reporter -192, TROY NFkB inh -81 and LMP1 NFkB inh -27.
`C[C@H](CO)N1C[C@H](C)[C@H](CN(C)Cc2ccc3c(c2)OCO3)Oc2ccc(NC(=O)CCC(F)(F)F)cc2CC1=O` gave EWS-Fli block -2, LGR2 antag -1 and PAX8 reporter 3.
Screening O=C(Nc1ncc(Cc2ccccc2)s1)c1cccs1 returned TWEAK-Fn14 inh 47, TROY NFkB inh 15 and LMP1 NFkB inh -37.
Screening C[C@@H]1CN([C@H](C)CO)C(=O)c2cc(NC(=O)Nc3ccc4c(c3)OCO4)ccc2O[C@@H](C)CCCCO[C@@H]1CN(C)Cc1ccc(C(=O)O)cc1 returned EWS-Fli block -8, LGR2 antag 0 and PAX8 reporter -6.
For CCCCCCCCN1C(=O)[C@H](CC(=O)N2CCN(C(=O)c3ccco3)CC2)C[C@@]2(C(=O)OCC)CCCC=C12 the results were TWEAK-Fn14 inh 9, EWS-Fli block 13, LGR2 antag -11, PAX8 reporter 87* and TROY NFkB inh 4.
O=C(Nc1nc2ccccc2s1)c1ccccc1 was read as TWEAK-Fn14 inh 50*, EWS-Fli block -25, LGR2 antag -13, PAX8 reporter -88, TROY NFkB inh 1 and LMP1 NFkB inh -27.
`CC=Cc1ccc2n(c1=O)C[C@@H]1[C@@H](CO)[C@H](C(=O)NC3CCC3)N(Cc3ccncc3)[C@H]21` (mixture of isomers) gave EWS-Fli block -2, LGR2 antag 2 and PAX8 reporter -6.
